Bioassay records as filed in PubChem BioAssay.
DUX4 inh – blocks DUX4-driven transcriptional activation; 293T-iDUX4 ZSCAN4-Gaussia luciferase reporter, 24 h; active compounds read low; activity change, negative = inhibition, % (test concentration not listed); actives 0.8% (n = 37,000); AID 1224904;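 active means mean inhibition of at least 10% in the main channel, exceeding the control channel by a set limit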
A number is an active result; n = inactive; ! = a repeat was not active. The entries come from a sample that favours hits as a whole.

SMILES	DUX4 inh
CCCC#Cc1ccc([C@H]2[C@H]3CN(C(=O)Nc4ccccc4)CC(=O)N3[C@H]2CO)cc1	n
O=S(=O)(c1ccc(F)cc1)N1CCCCN2[C@@H](CO)[C@@H](c3ccc(C4=CCCCC4)cc3)[C@@H]2C1	n
C/C=C/c1ccc(C2[C@@H]3CN(S(=O)(=O)c4ccc(F)cc4)C[C@H]2N3)cc1 (some centres undefined)	n
CC=Cc1ccc2n(c1=O)C[C@H]1[C@H](CO)[C@@H](C(=O)NCc3ccccn3)[C@@H]2N1CC1CC1 (mixture of isomers)	n
COc1ccc(S(=O)(=O)N2CCCCN3[C@H](CO)[C@@H](c4ccc(C#CC(C)C)cc4)[C@@H]3C2)cc1	n
CN(C)C(=O)c1cccc(-c2ccc(C3[C@@H]4CN(Cc5cocn5)C[C@H]3N4)cc2)c1 (some centres undefined)	n
O=C1CNC[C@@H]2[C@H](c3ccc(C#CC4CCCCC4)cc3)[C@@H](CO)N12	n
CO[C@@H]1CN(C)C(=O)c2ccc(NC(=O)c3nc4ccccc4s3)cc2OC[C@@H](C)N(Cc2cccnc2)C[C@H]1C	-65
N#Cc1ccc(-c2cccc(-c3nc(C(=O)O)cc4c3[C@@H](CCO)N(CC3CCOCC3)C4)c2)cc1	n
CC=Cc1ccc2n(c1=O)C[C@H]1[C@H](CO)[C@@H](C(=O)NC3CCC3)[C@@H]2N1C(=O)c1ccccn1 (mixture of isomers)	n
CCC(=O)N1CC[C@@H]2[C@@H](CO)N(C)c3ccc(-c4cccc(F)c4)cc3[C@@H]21	n
CCC(=O)N1C[C@@H](C)[C@H](OC)CN(C)C(=O)c2ccc(NC(=O)c3ccno3)cc2OC[C@@H]1C	n
CN(C)C(=O)C[C@H]1CC[C@@H]2[C@H](COC[C@@H](O)CN2C(=O)c2ccncc2)O1	n
CC(=O)N1CC2(C1)[C@@H](c1ccc(-c3ccccc3C)cc1)[C@@H](CO)N2C(=O)CC1CC1	n
O=C(Nc1ccccc1)[C@@H]1[C@@H](CO)[C@@H]2Cn3c(cccc3=O)[C@@H]2N1C(=O)C1CCC1	n
CCCNC(=O)Nc1ccc2c(c1)OC[C@H](C)N(S(C)(=O)=O)C[C@H](C)[C@@H](OC)CN(C)C2=O	n
Cc1ccccc1-c1ccc(C2[C@@H]3CN(C(=O)C4CCOCC4)C[C@H]2N3)cc1 (some centres undefined)	n
O=C(Nc1ccccc1)N1C[C@@H]2N[C@H](C1)C2c1ccc(-c2cccnc2)cc1 (some centres undefined)	-52
O=C(Nc1cc(F)ccc1F)N1C[C@@H]2[C@H](c3ccccc31)[C@H](CO)N2C(=O)c1ccccc1	n
C[C@H](CO)N1C[C@H](C)[C@@H](CN(C)C(=O)Cc2ccccn2)Oc2ncc(C#CC3CCCC3)cc2C1=O	n
O=C(Cc1ccncc1)Nc1ccc2c(c1)[C@H]1C[C@@H](CC(=O)N3CCc4ccccc4C3)O[C@H](CO)[C@H]1O2	n
CO[C@H]1CN(C)C(=O)c2ccc(NC(C)=O)cc2OC[C@@H](C)N(C(=O)C2CCOCC2)C[C@H]1C	n
O=C(C[C@@H]1CC[C@H]2[C@@H](COC[C@H](O)CN2CC2CCOCC2)O1)N1CCOCC1	n
O=C(C1CC1)N1CCCCN2[C@H](C1)[C@H](c1ccc(-c3cccc(F)c3)cc1)[C@@H]2CO	n
N#Cc1ccc(-c2ccc([C@@H]3[C@H](CO)N4C(=O)CN(C(=O)Cc5ccccc5)C[C@@H]34)cc2)cc1	n
SMILES	DUX4 inh
CC(=O)N1CCCCN2[C@H](C1)[C@H](c1ccc(C#Cc3ccccc3F)cc1)[C@@H]2CO	n
COc1ccccc1CN(C)C[C@H]1OCc2ccccc2-c2c(n(C)c3ccccc23)C(=O)N([C@H](C)CO)C[C@H]1C	n
O=C(N[C@@H]1CC[C@H](CCNC(=O)C2CCOCC2)O[C@H]1CO)c1ccccn1	n
N#Cc1cccc(-c2ccc(C3[C@@H]4CN(C(=O)c5ccncc5)C[C@H]3N4)cc2)c1 (some centres undefined)	n
COc1ccccc1-c1ccc(C2[C@@H]3CN(C(=O)c4ccncc4)C[C@H]2N3)cc1 (some centres undefined)	n
N#Cc1ccc(-c2ccc(C3[C@@H]4CN(Cc5ccccc5F)C[C@H]3N4)cc2)cc1 (some centres undefined)	-43.6!
CO[C@@H]1CN(C)C(=O)c2ccc(NC(=O)C3CCCC3)cc2OC[C@H](C)N(CCC(F)(F)F)C[C@H]1C	n
N#Cc1ccc(-c2ccc(C3[C@@H]4CN(C(=O)Cc5ccccc5)C[C@H]3N4)cc2)cc1 (some centres undefined)	-53.2!
N#C[C@@H]1[C@H](c2ccc(C#CC3CCCCC3)cc2)[C@H](CO)N1C(=O)c1cccc(F)c1	n
Cc1cccc(S(=O)(=O)N2CCCCN3[C@@H](CO)[C@H](c4ccc(-c5ccncc5)cc4)[C@@H]3C2)c1	n
COc1ccc2c3c(n(C)c2c1)[C@H](CO)N(Cc1cc(F)ccc1F)CC31CN(C(C)=O)C1	n
CCNC(=O)[C@@H]1[C@@H](CO)[C@@H]2Cn3c(ccc(C4=CCCCC4)c3=O)[C@@H]2N1C(=O)CC1CC1	n
C[C@H]1CN([C@@H](C)CO)C(=O)CCCn2nncc2CO[C@H]1CN(C)Cc1ccc(C(=O)O)cc1	n
N#Cc1ccc(-c2ccc3c(c2)[C@@H]2[C@@H](CCN2C(=O)Cc2ccccc2)[C@H](CO)N3)cc1	n
COc1cccc(-c2ccc3n(c2=O)C[C@@H]2[C@@H](CO)[C@H](C(=O)N(C)C)N(C(=O)C4CC4)[C@H]32)c1	n
CN1CCN(C(=O)C[C@H]2CC[C@@H]3[C@H](COC[C@@H](O)CN3C(=O)Nc3ccc(Cl)cc3)O2)CC1	n
CCCNC(=O)N1C[C@H](O)COC[C@H]2O[C@H](CC(=O)N3CCCCC3)CC[C@@H]21	n
O=C(Cc1ccccc1)N1CC[C@@H]2[C@H]1c1cc(-c3ccc(F)cc3)ccc1N[C@@H]2CO	-23.5
O=C(C[C@@H]1C[C@@H]2c3cc(NC(=O)Cc4ccncc4)ccc3O[C@@H]2[C@@H](CO)O1)NCCc1ccccc1	n
CC(=O)N1C[C@@H]2N[C@H](C1)C2c1ccc(-c2ccccc2)cc1 (some centres undefined)	n
COc1ccccc1-c1ccc2n(c1=O)C[C@H]1[C@H](CO)[C@@H](C(=O)NCc3ccccc3F)N[C@@H]21	n
CCCNC(=O)C[C@@H]1CC[C@@H]2[C@H](COC[C@H](O)CN2C(=O)Nc2cccc(Cl)c2)O1	n
O=C(c1cccnc1)N1CC[C@H]2[C@H](CO)Nc3ccc(C#Cc4cccnc4)cc3[C@H]21	n
COc1ccccc1CN1[C@@H]2CNC[C@H]1C2c1ccc(-c2ccc(C#N)cc2)cc1 (some centres undefined)	n
C[C@H](CO)N1C[C@H](C)[C@H](CN(C)Cc2ccccc2C(F)(F)F)OCc2ccccc2-c2c(n(C)c3ccccc23)C1=O	-59
SMILES	DUX4 inh
N#C[C@@H]1[C@@H](c2ccccc2-c2cccc(F)c2)[C@@H](CO)N1C(=O)NC1CCCCC1	-29
O=C([C@H]1[C@H](CO)[C@H]2Cn3c(cccc3=O)[C@H]2N1CCC(F)(F)F)N1CCCCC1	n
CCCC(=O)N1CC2(CCN(S(=O)(=O)CC)CC2)c2c(n(C)c3cc(OC)ccc23)[C@H]1CO	n
O=C(c1ccc(F)cc1)N1C[C@@H]2N[C@H](C1)C2c1ccc(-c2cccnc2)cc1 (some centres undefined)	n
OC[C@H]1[C@@H](c2ccc(-c3cccc(F)c3)cc2)[C@@H]2CN(Cc3cncnc3)CCCCN12	n
CCC(=O)N1CC[C@@H]2[C@H](CO)Nc3ccc(C#Cc4ccc(OC)cc4)cc3[C@@H]21	n
COc1ccccc1CN1C[C@@H]2N[C@H](C1)C2c1ccc(-c2ccncc2)cc1 (some centres undefined)	-13.9!
